Source: PubChem BioAssay (National Center for Advancing Translational Sciences (NCATS))
ELG1 repair inh = inhibitors of ELG1-dependent DNA repair in HEK293T cells. HEK293T ELG1-luciferase reporter, luminescence, 16 h; DNA damage induced by 5-fluorouridine. Potency, µM (titrated, usually from 46.1 µM), without a hit: at the top dose activity change, negative = inhibition, usual class: inhibitors. actives 2.3% (n = 330,000); note: potency is the fitted concentration of half-maximal effect; nearly all actives have a fitted effect of over 55% in size
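DMSO vehicle served as the neutral condition. Each well held 2,000 cells given 5-fluorouridine plus compound; after 16 hr at 37 °C/5% CO2, ONE-Glo was added and luciferase measured 30 min later.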
Gal4-VP16 FLuc = inhibits Gal4-VP16 luciferase reporter, ROR gamma counter-screen; Drosophila S2 Gal4-VP16 UAS-luciferase, luminescence, 20 h; Potency, µM (doses to about 53.6 µM), for inactives: at the top dose activity, negative = inhibition, hits mostly inhibitors; actives 3.5% (n = 310,000); AID 2546;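 note: Gal4-VP16 expression switched on by copper sulfate through the metallothionein promoter; potency is the fitted concentration of half-maximal effect; nearly all actives have a fitted effect of over 50% in size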
RORgamma inh = ROR gamma (mouse) transcription inhibition; Drosophila S2 Gal4-RORgamma UAS-luciferase reporter, 20 h; AID 2551; actives 5.4% (n = 310,000); P51450; Potency, µM (series often up to 53.6 µM), for the others: at the highest dose activity change, negative = inhibition, actives largely listed as inhibitors; note: potency is the fitted concentration of half-maximal effect; nearly all actives have a fitted effect of over 60% in size
Target sequence (P51450 whole entry, looked up, the tested form may be a part): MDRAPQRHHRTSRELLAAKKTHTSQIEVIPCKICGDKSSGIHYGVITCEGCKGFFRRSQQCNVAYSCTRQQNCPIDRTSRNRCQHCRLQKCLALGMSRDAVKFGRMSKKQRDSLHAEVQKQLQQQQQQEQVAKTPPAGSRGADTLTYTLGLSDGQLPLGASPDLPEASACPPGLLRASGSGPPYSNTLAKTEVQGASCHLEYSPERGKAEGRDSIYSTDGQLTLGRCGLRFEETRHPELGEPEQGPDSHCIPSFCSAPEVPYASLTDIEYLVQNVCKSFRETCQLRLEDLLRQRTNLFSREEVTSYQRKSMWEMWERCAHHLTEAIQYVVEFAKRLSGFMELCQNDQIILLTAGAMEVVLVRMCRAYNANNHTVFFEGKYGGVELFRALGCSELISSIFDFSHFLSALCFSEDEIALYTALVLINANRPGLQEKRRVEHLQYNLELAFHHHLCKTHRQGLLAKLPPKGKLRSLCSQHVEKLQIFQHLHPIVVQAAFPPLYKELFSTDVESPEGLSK
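A Gal4/UAS one-hybrid system in insect cells: metallothionein-promoter Gal4–ROR gamma fusion plus Photinus luciferase reporter. Copper sulfate 700 uM final, 20 hr ambient incubation, luminescent detection after 10 min with reagent.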
TDP1 cell CPT = DT40-hTDP1 cell growth loss with CPT | chicken DT40 Tdp1-/-;hTDP1 cells + 20 nM CPT, ATP luminescence, 48 h | actives 12% (n = 420,000) | Potency, µM (highest dose often 46.2 µM), for the others: at the highest dose activity change, negative = growth inhibition, hits mostly inhibitors; note: potency is the fitted concentration of half-maximal effect; nearly all actives have a fitted effect of over 55% in size
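Chicken DT40 Tdp1-/- cells complemented with human TDP1, 400 cells/well, exposed to compounds plus 20 nM camptothecin for at least 48 h at 37 C; viability read as ATP content by CellTiter-Glo luminescence.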
DT40 TDP1 no CPT = qHTS for Inhibitors of human tyrosyl-DNA phosphodiesterase 1 (TDP1): qHTS in cells in absence of CPT; DT40 Tdp1-/- hTDP1 cells, no CPT, ATP luminescence, 48 h; Potency, µM (titrated, usually from 46.2 µM), inactives show top-dose activity change, negative = growth inhibition, usual class: inhibitors; actives 15% (n = 420,000); AID 686978, 2013; note: potency is the fitted concentration of half-maximal effect; nearly all actives have a fitted effect of over 55% in size
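No-CPT arm: Tdp1-/-;hTDP1 DT40 cells (400/well) plus compounds, incubated ≥48 hr at 37 °C. Readout CellTiter-Glo luminescence.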
IL-1B inflam inh = inflammasome signaling inhibition, IL-1 beta readout; THP-1 LPS/ATP IL-1B secretion, AlphaLISA, 16 h; active compounds read low; activity change, % at 57.5 µM; actives 4.7% (n = 360,000); in the data active = activity change below about -50%; inconclusive = mostly about -30% to -49%
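Secreted IL-1B measured by AlphaLISA bead assay after 16 h compound exposure of THP-1 cells; compounds (final up to 57.5 uM) added 1 h before LPS (250 ng/mL) and ATP (1.25 mM) stimulation; lower signal means less secretion.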
Active calls of the source: *; [ ] = remark or other dose. Hits are enriched below; roughly 21% of the tested compounds scored in any of these assays. Unless noted, calls come from the whole dose curve; as a rule, active = well fitted curve in the direction sought with a large enough effect; inconclusive = small, poorly fitted or top-dose-only effect, or another doubt; inactive = no such curve, though single readings can be large; an effect the other way counts as inactive or inconclusive. % is set by controls: 0 for no effect and ±100 for the full control effect.

How did COc1ccccc1CNC(=O)CN1C(=O)NC2(CCCCCC2)C1=O do in these assays?
ELG1 repair inh: 2%; TDP1 cell CPT: 9%; DT40 TDP1 no CPT: -24%; IL-1B inflam inh: 5

How did COc1ccccc1NS(=O)(=O)c1cc(NC(=O)c2cccs2)ccc1N1CCOCC1 do in these assays?
ELG1 repair inh: 7%; Gal4-VP16 FLuc: 0%; RORgamma inh: 23%; TDP1 cell CPT: 7.3µM*; DT40 TDP1 no CPT: 2.6µM*; IL-1B inflam inh: 21

How did Nc1ccccc1N=Nc1ccccc1N do in these assays?
ELG1 repair inh: inconclusive; Gal4-VP16 FLuc: inconclusive; RORgamma inh: 10µM*; TDP1 cell CPT: inconclusive; DT40 TDP1 no CPT: -28%; IL-1B inflam inh: -6

Results for Cc1cc(NS(=O)(=O)c2ccc(NC(=O)COc3ccc(C#N)cc3)cc2)nc(C)n1 ?
ELG1 repair inh: 0%; TDP1 cell CPT: -2%; DT40 TDP1 no CPT: -1%; IL-1B inflam inh: 22

What do the screens show for `Cc1cccc(C)c1NC(=O)CCS(=O)(=O)c1ccc2c(c1)n(C)c(=O)c(=O)n2C`?
TDP1 cell CPT: -1%; DT40 TDP1 no CPT: 3%

How did O=C(O)CC1(CC(=O)N2CCC(C(=O)O)CC2)CCCC1 do in these assays?
ELG1 repair inh: -4%; Gal4-VP16 FLuc: -11%; RORgamma inh: 5%; TDP1 cell CPT: 45%; DT40 TDP1 no CPT: 10%; IL-1B inflam inh: 9

What do the screens show for `CCOC(=O)c1ccccc1NC(=O)Cn1cc(C(=O)c2cccc(OC)c2)c(=O)c2ccc(C)nc21`?
TDP1 cell CPT: -5%; DT40 TDP1 no CPT: 1%

Results for Cn1c(CCNC(=O)c2ccco2)nc2cc(NC(=O)c3ccccc3Cl)ccc21 ?
ELG1 repair inh: inconclusive; Gal4-VP16 FLuc: 20%; RORgamma inh: 0%; TDP1 cell CPT: -16%; DT40 TDP1 no CPT: -13%; IL-1B inflam inh: 10

Results for Cc1ccc(-c2noc(-c3cccnc3NCc3ccc(Cl)cc3)n2)cc1 ?
TDP1 cell CPT: -9%; DT40 TDP1 no CPT: -23%

Results for COc1ccccc1C(CNC(=O)C1CC(=O)N(Cc2ccccc2)C1)N1CCCC1 (stereo unspecified) ?
ELG1 repair inh: 0%; TDP1 cell CPT: -2%; DT40 TDP1 no CPT: 4.6µM*; IL-1B inflam inh: -8

What do the screens show for `CC(=O)Nc1ncc(Cc2cc(Cl)ccc2Cl)s1`?
ELG1 repair inh: 18%; Gal4-VP16 FLuc: -15%; RORgamma inh: inconclusive; TDP1 cell CPT: -28%; DT40 TDP1 no CPT: inconclusive; IL-1B inflam inh: 59

Results for CC(C)C[C@H]1CN([C@@H](Cc2ccc(O)cc2)CN2CCC[C@@H]2CN2C(=S)NC[C@@H]2Cc2ccccc2)C(=S)N1CC1CCCCCC1 ?
TDP1 cell CPT: inconclusive; DT40 TDP1 no CPT: 21µM*; IL-1B inflam inh: -17

How did Cc1ccc(-n2cc(-c3ccccc3)c3c(N4CCCCC4)ncnc32)cc1 do in these assays?
TDP1 cell CPT: 21µM*; DT40 TDP1 no CPT: 23µM*

How did CCN1CCN(Cc2c(O)ccc3c2O/C(=C\C=C\c2ccccc2OC)C3=O)CC1 do in these assays?
ELG1 repair inh: -3%; Gal4-VP16 FLuc: -6%; RORgamma inh: -23%; TDP1 cell CPT: inconclusive; DT40 TDP1 no CPT: 18µM*; IL-1B inflam inh: -23

How did C/C(=N\NC(=S)NC1CCCCC1)c1ccc(O)cc1 do in these assays?
ELG1 repair inh: inconclusive; Gal4-VP16 FLuc: inconclusive; RORgamma inh: 4.5µM*; TDP1 cell CPT: inconclusive; DT40 TDP1 no CPT: 16µM*; IL-1B inflam inh: inconclusive

Results for c1ccc2c(c1)oc1c(NCCCn3ccnc3)ncnc12 ?
ELG1 repair inh: 13%; Gal4-VP16 FLuc: -3%; RORgamma inh: inconclusive; TDP1 cell CPT: inconclusive; DT40 TDP1 no CPT: -23%; IL-1B inflam inh: 17

Results for Cc1nnc(SCCn2c(N(C)Cc3ccccc3)nc3c2c(=O)n(C)c(=O)n3C)s1 ?
TDP1 cell CPT: inconclusive; DT40 TDP1 no CPT: 11µM*; IL-1B inflam inh: 7

How did Clc1ccc(C2Nc3cccc4cccc(c34)N2)cc1Cl do in these assays?
ELG1 repair inh: 0%; Gal4-VP16 FLuc: 1%; RORgamma inh: 9%[1.91 µM]; TDP1 cell CPT: inconclusive; DT40 TDP1 no CPT: inconclusive; IL-1B inflam inh: 9

What do the screens show for `O=C(c1cccc(Cl)c1)N1CCC(=O)N(C(COCc2cccc(Cl)c2)Cc2ccccc2)CC1` (stereo unspecified)?
ELG1 repair inh: inconclusive; Gal4-VP16 FLuc: 0%; RORgamma inh: inconclusive; TDP1 cell CPT: inconclusive; DT40 TDP1 no CPT: inconclusive; IL-1B inflam inh: inconclusive

Results for COc1cccc(-c2nnc(SCc3ccc(C#N)cc3)n2Cc2ccco2)c1 ?
ELG1 repair inh: inconclusive; Gal4-VP16 FLuc: 0%; RORgamma inh: -7%; TDP1 cell CPT: inconclusive; DT40 TDP1 no CPT: 23µM*; IL-1B inflam inh: inconclusive

How did COc1ccc(NC(=O)c2cccc(-c3ccc(O)cc3)c2)cn1 do in these assays?
ELG1 repair inh: inconclusive; Gal4-VP16 FLuc: -6%; RORgamma inh: -1%; TDP1 cell CPT: 15µM*; DT40 TDP1 no CPT: 21µM*; IL-1B inflam inh: -74*

How did O=C(COc1ccc(S(=O)(=O)N2CCOCC2)cc1)N1CCN(c2ccccc2)CC1 do in these assays?
ELG1 repair inh: -9%; Gal4-VP16 FLuc: -10%; RORgamma inh: inconclusive; TDP1 cell CPT: inconclusive; DT40 TDP1 no CPT: inconclusive; IL-1B inflam inh: 10

Results for CCn1c(C)cc(/C=C2/SC(=O)N(C(C)C(=O)OC)C2=O)c1C (stereo unspecified) ?
ELG1 repair inh: inconclusive; Gal4-VP16 FLuc: -5%; RORgamma inh: inconclusive; TDP1 cell CPT: inconclusive; DT40 TDP1 no CPT: 21µM*; IL-1B inflam inh: -5

How did COc1cc(NC(=O)C(CC(C)C)NS(=O)(=O)c2ccc3c(c2)CCCC(=O)N3)cc(OC)c1 (stereo unspecified) do in these assays?
TDP1 cell CPT: -20%; DT40 TDP1 no CPT: -6%

How did O=C(C[C@H]1C(=O)N(C2CCCCC2)C[C@@H]1c1ccccc1)Nc1ccc(Br)cc1 do in these assays?
TDP1 cell CPT: -30%; DT40 TDP1 no CPT: inconclusive; IL-1B inflam inh: 14

Results for O=C(NC(=S)N1CC=CCC1)c1ccccc1 ?
TDP1 cell CPT: 1%; DT40 TDP1 no CPT: inconclusive; IL-1B inflam inh: 0

What do the screens show for `COc1cccc(-c2sc3ccccc3c2-c2ccc(OCCN(C)C)cc2)c1`?
ELG1 repair inh: inconclusive; TDP1 cell CPT: inconclusive; DT40 TDP1 no CPT: 18µM*; IL-1B inflam inh: inconclusive

What do the screens show for `COC(=O)c1sccc1NC(=O)Cc1ccc(OC)c(OC)c1`?
ELG1 repair inh: -15%; Gal4-VP16 FLuc: inconclusive; RORgamma inh: inconclusive; TDP1 cell CPT: -24%; DT40 TDP1 no CPT: -5%; IL-1B inflam inh: 23
